# Measured values as given in PubChem BioAssay (NCI).
# Compounds without any hit were thinned out: in the full panel of roughly 79,000, 15% have a hit. Unmarked numbers belong to inactive results. Activity calls are given as the source filed them. Rule as the data show it: active = growth inhibition above about 70%; inactive = the rest.
# Tests used:
# [1] = NCI Yeast Anticancer Drug Screen. Data for the rad52 strain (AID 147);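 also: 0% = growth of vehicle-treated control cultures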; settings: S. cerevisiae rad52 mutant growth inhibition, hits give high values
# Procedure, shortened: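 Vehicle-treated cultures served as the reference for growth inhibition of compound-exposed yeast bearing a DNA repair mutation.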
# [2] = NCI Yeast Anticancer Drug Screen. Data for the wt1 strain (AID 149);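 also: 0% = growth of vehicle-treated wt1 cultures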; settings: S. cerevisiae wt1 strain (SPY 50644) growth inhibition, hits give high values
# Procedure, shortened: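 Vehicle-normalised growth inhibition; strain wt1; compound exposure.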
# [3] = NCI Yeast Anticancer Drug Screen. Data for the rad50EPP+ strain (AID 151);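 also: 0% = growth of vehicle-treated control cultures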; settings: S. cerevisiae rad50 mutant strain, hits give high values
# Procedure, shortened: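 In this screen, rad50EPP+ yeast were exposed to compounds. Growth inhibition was scored against vehicle-treated controls.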
# [4] = NCI Yeast Anticancer Drug Screen. Data for the mgt1 strain (AID 153); settings: S. cerevisiae mgt1 mutant growth inhibition, hits give high values
# Procedure, shortened: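 mgt1 strain exposed; growth vs vehicle control recorded as inhibition.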
# [5] = NCI Yeast Anticancer Drug Screen. Data for the rad50 strain (AID 155);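 also: 0% = growth of vehicle-only cultures of the same strain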; settings: S. cerevisiae rad50 strain growth inhibition, hits give high values
# Procedure, shortened: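 A DNA repair-deficient yeast mutant serves as the test organism; compound-induced growth inhibition is calculated against vehicle-treated cells.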
# [6] = NCI Yeast Anticancer Drug Screen. Data for the mec2-1 strain (AID 157); settings: S. cerevisiae mec2-1 strain, hits give high values
# Procedure, shortened: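 Vehicle-treated cultures served as reference for growth inhibition of compound-exposed mec2-1 yeast.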
# [7] = NCI Yeast Anticancer Drug Screen. Data for the rad14 strain (AID 159);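 also: 0% = growth of vehicle-treated control cultures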; settings: S. cerevisiae rad14 strain growth inhibition, hits give high values
# Procedure, shortened: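 Vehicle-treated cultures served as the baseline for growth inhibition of a DNA repair-mutant yeast strain exposed to each compound.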
# [8] = NCI Yeast Anticancer Drug Screen. Data for the sgs1 mgt1 strain (AID 161);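 also: 0% = growth of cultures given vehicle only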; settings: S. cerevisiae sgs1 mgt1 strain, hits give high values
# Procedure, shortened: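 Test agents were incubated with a DNA-repair-mutant yeast strain. Growth was then read and compared against vehicle-treated controls.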
# [9] = NCI Yeast Anticancer Drug Screen. Data for the CLN2oe strain (AID 163);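 also: 0% = growth of vehicle-only control cultures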; settings: S. cerevisiae CLN2oe strain, hits give high values
# Procedure, shortened: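 Inhibition relative to vehicle-treated yeast is reported. Cells: strain with genetic alteration in cell-cycle control, grown with compound.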
# [10] = NCI Yeast Anticancer Drug Screen. Data for the cln2 rad14 strain (AID 165);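 also: 0% = growth equal to vehicle treated cultures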; settings: S. cerevisiae cln2 rad14 strain, hits give high values
# Procedure, shortened: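 Each compound was tested on cln2 rad14 yeast. Inhibition of growth was calculated against vehicle-exposed controls.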
# [11] = NCI Yeast Anticancer Drug Screen. Data for the bub3 strain (AID 167); settings: S. cerevisiae bub3 mutant strain, hits give high values
# Procedure, shortened: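 Inhibition values come from growth of compound-treated mutant yeast normalised to vehicle-treated controls.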
# [12] = NCI Yeast Anticancer Drug Screen. Data for the wt2 strain (AID 169);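 also: 0% = growth of vehicle-treated yeast cultures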; settings: S. cerevisiae wt2 strain growth inhibition, hits give high values
# Procedure, shortened: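 Inhibition of yeast growth was determined after compound treatment, normalised to controls receiving only vehicle.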
# [13] = NCI Yeast Anticancer Drug Screen. Data for the mlh1 strain (AID 171);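 also: 0% = growth of vehicle-treated control cultures of the same strain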; settings: S. cerevisiae mlh1 strain growth inhibition, hits give high values
# Procedure, shortened: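 Vehicle-normalised growth inhibition of a repair- or checkpoint-altered yeast strain following compound treatment.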
# [14] = NCI Yeast Anticancer Drug Screen. Data for the sgs1 strain (AID 173);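 also: 0% = growth of vehicle-only control cultures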; settings: S. cerevisiae sgs1 mutant, hits give high values
# Procedure, shortened: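 Screen format: yeast with repair or checkpoint alterations, compound exposure, growth read relative to vehicle.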
# [15] = NCI Yeast Anticancer Drug Screen. Data for the mlh1 rad18 strain (AID 175); settings: S. cerevisiae mlh1 rad18 strain growth inhibition, hits give high values
# Procedure, shortened: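 Vehicle-treated cultures served as the reference for growth inhibition in a yeast strain carrying DNA damage repair alterations exposed to each compound.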
# [16] = NCI Yeast Anticancer Drug Screen. Data for the rad18 strain (AID 177); settings: S. cerevisiae rad18 mutant growth inhibition, hits give high values
# Procedure, shortened: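 Test articles were incubated with altered yeast defective in DNA damage repair. Results are given as inhibition of growth versus vehicle.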
# [17] = at 5.0 µM (retest, dose inferred, filed as 0.5)
# [18] = at 50.0 µM (retest, dose inferred, filed as 5.0)
smiles,measurement,setting,value
O=C1Nc2ccccc2/C1=C/COc1ccccc1,growth inhibition,[1]; at 1.2 µM,1%
same,growth inhibition,[1]; at 3.7 µM,8%
same,growth inhibition,[1]; at 11.0 µM,27%
same,growth inhibition,[1]; at 33.0 µM,90% (active)
same,growth inhibition,[1]; at 100.0 µM,98% (active)
same,growth inhibition,[2]; at 1.2 µM,-1%
same,growth inhibition,[2]; at 3.7 µM,-1%
same,growth inhibition,[2]; at 11.0 µM,9%
same,growth inhibition,[2]; at 33.0 µM,62%
same,growth inhibition,[2]; at 100.0 µM,97% (active)
same,growth inhibition,[3]; at 1.2 µM,21%
same,growth inhibition,[3]; at 3.7 µM,58%
same,growth inhibition,[3]; at 11.0 µM,92% (active)
same,growth inhibition,[3]; at 33.0 µM,97% (active)
same,growth inhibition,[3]; at 100.0 µM,98% (active)
same,growth inhibition,[4]; at 1.2 µM,-1%
same,growth inhibition,[4]; at 3.7 µM,1%
same,growth inhibition,[4]; at 11.0 µM,19%
same,growth inhibition,[4]; at 33.0 µM,93% (active)
same,growth inhibition,[4]; at 100.0 µM,99% (active)
same,growth inhibition,[5]; at 1.2 µM,2%
same,growth inhibition,[5]; at 3.7 µM,4%
same,growth inhibition,[5]; [17],28%
same,growth inhibition,[5]; at 11.0 µM,20%
same,growth inhibition,[5]; at 33.0 µM,71% (active)
same,growth inhibition,[5]; [18],99% (active)
same,growth inhibition,[5]; at 50.0 µM,99.5% (active)
same,growth inhibition,[5]; at 100.0 µM,98% (active)
same,growth inhibition,[6]; at 1.2 µM,-2%
same,growth inhibition,[6]; at 3.7 µM,6%
same,growth inhibition,[6]; [17],13%
same,growth inhibition,[6]; at 11.0 µM,23%
same,growth inhibition,[6]; at 33.0 µM,97% (active)
same,growth inhibition,[6]; [18],99% (active)
same,growth inhibition,[6]; at 50.0 µM,99.5% (active)
same,growth inhibition,[6]; at 100.0 µM,99% (active)
same,growth inhibition,[7]; at 1.2 µM,0%
same,growth inhibition,[7]; at 3.7 µM,5%
same,growth inhibition,[7]; at 11.0 µM,20%
same,growth inhibition,[7]; at 33.0 µM,97% (active)
same,growth inhibition,[7]; at 100.0 µM,99% (active)
same,growth inhibition,[8]; [17],26%
same,growth inhibition,[8]; [18],99% (active)
same,growth inhibition,[8]; at 50.0 µM,99.6% (active)
same,growth inhibition,[9]; at 1.2 µM,0%
same,growth inhibition,[9]; at 3.7 µM,2%
same,growth inhibition,[9]; at 11.0 µM,15%
same,growth inhibition,[9]; at 33.0 µM,39%
same,growth inhibition,[9]; at 100.0 µM,98% (active)
same,growth inhibition,[10]; [17],7%
same,growth inhibition,[10]; [18],99% (active)
same,growth inhibition,[10]; at 50.0 µM,98.2% (active)
same,growth inhibition,[11]; at 1.2 µM,-3%
same,growth inhibition,[11]; at 3.7 µM,0%
same,growth inhibition,[11]; [17],2%
same,growth inhibition,[11]; at 11.0 µM,13%
same,growth inhibition,[11]; at 33.0 µM,96% (active)
same,growth inhibition,[11]; [18],99% (active)
same,growth inhibition,[11]; at 50.0 µM,99.8% (active)
same,growth inhibition,[11]; at 100.0 µM,98% (active)
same,growth inhibition,[12]; at 1.2 µM,-2%
same,growth inhibition,[12]; at 3.7 µM,1%
same,growth inhibition,[12]; at 11.0 µM,15%
same,growth inhibition,[12]; at 33.0 µM,88% (active)
same,growth inhibition,[12]; at 100.0 µM,99% (active)
same,growth inhibition,[13]; at 1.2 µM,-4%
same,growth inhibition,[13]; at 3.7 µM,-1%
same,growth inhibition,[13]; at 11.0 µM,17%
same,growth inhibition,[13]; at 33.0 µM,89% (active)
same,growth inhibition,[13]; at 100.0 µM,99% (active)
same,growth inhibition,[14]; at 1.2 µM,1%
same,growth inhibition,[14]; at 3.7 µM,11%
same,growth inhibition,[14]; at 11.0 µM,45%
same,growth inhibition,[14]; at 33.0 µM,98% (active)
same,growth inhibition,[14]; at 100.0 µM,99% (active)
same,growth inhibition,[15]; [17],20%
same,growth inhibition,[15]; [18],99% (active)
same,growth inhibition,[15]; at 50.0 µM,99.5% (active)
same,growth inhibition,[16]; at 1.2 µM,0%
same,growth inhibition,[16]; at 3.7 µM,4%
same,growth inhibition,[16]; at 11.0 µM,16%
same,growth inhibition,[16]; at 33.0 µM,81% (active)
same,growth inhibition,[16]; at 100.0 µM,98% (active)
OCC1OC(OCC(O)C(O)C(O)C(/C=N/Nc2ccccc2)=N/Nc2ccccc2)C(O)C(O)C1O (stereo unspecified),growth inhibition,[1]; at 1.2 µM,2%
same,growth inhibition,[1]; at 3.7 µM,9%
same,growth inhibition,[1]; at 11.0 µM,16%
same,growth inhibition,[1]; at 33.0 µM,18%
same,growth inhibition,[1]; at 100.0 µM,45%
same,growth inhibition,[2]; at 1.2 µM,4%
same,growth inhibition,[2]; at 3.7 µM,17%
same,growth inhibition,[2]; at 11.0 µM,21%
same,growth inhibition,[2]; at 33.0 µM,24%
same,growth inhibition,[2]; at 100.0 µM,28%
same,growth inhibition,[3]; at 1.2 µM,9%
same,growth inhibition,[3]; at 3.7 µM,30%
same,growth inhibition,[3]; at 11.0 µM,38%
same,growth inhibition,[3]; at 33.0 µM,40%
same,growth inhibition,[3]; at 100.0 µM,37%
same,growth inhibition,[4]; at 1.2 µM,3%
same,growth inhibition,[4]; at 3.7 µM,12%
same,growth inhibition,[4]; at 11.0 µM,11%
same,growth inhibition,[4]; at 33.0 µM,11%
same,growth inhibition,[4]; at 100.0 µM,5%
same,growth inhibition,[5]; at 1.2 µM,-5%
same,growth inhibition,[5]; at 3.7 µM,13%
same,growth inhibition,[5]; [17],15%
same,growth inhibition,[5]; at 11.0 µM,29%
same,growth inhibition,[5]; at 33.0 µM,32%
same,growth inhibition,[5]; [18],22%
same,growth inhibition,[5]; at 50.0 µM,99.2% (active)
same,growth inhibition,[5]; at 100.0 µM,55%
same,growth inhibition,[6]; at 1.2 µM,-2%
same,growth inhibition,[6]; at 3.7 µM,16%
same,growth inhibition,[6]; [17],1%
same,growth inhibition,[6]; at 11.0 µM,20%
same,growth inhibition,[6]; at 33.0 µM,31%
same,growth inhibition,[6]; [18],13%
same,growth inhibition,[6]; at 50.0 µM,99.5% (active)
same,growth inhibition,[6]; at 100.0 µM,68%
same,growth inhibition,[7]; at 1.2 µM,-1%
same,growth inhibition,[7]; at 3.7 µM,1%
same,growth inhibition,[7]; at 11.0 µM,4%
same,growth inhibition,[7]; at 33.0 µM,9%
same,growth inhibition,[7]; at 100.0 µM,28%
same,growth inhibition,[8]; [17],7%
same,growth inhibition,[8]; [18],-2%
same,growth inhibition,[8]; at 50.0 µM,93.3% (active)
same,growth inhibition,[9]; at 1.2 µM,4%
same,growth inhibition,[9]; at 3.7 µM,8%
same,growth inhibition,[9]; at 11.0 µM,10%
same,growth inhibition,[9]; at 33.0 µM,9%
same,growth inhibition,[9]; at 100.0 µM,40%
same,growth inhibition,[10]; [17],7%
same,growth inhibition,[10]; [18],-1%
same,growth inhibition,[10]; at 50.0 µM,99.3% (active)
same,growth inhibition,[11]; at 1.2 µM,2%
same,growth inhibition,[11]; at 3.7 µM,9%
same,growth inhibition,[11]; [17],12%
same,growth inhibition,[11]; at 11.0 µM,10%
same,growth inhibition,[11]; at 33.0 µM,12%
same,growth inhibition,[11]; [18],41%
same,growth inhibition,[11]; at 50.0 µM,99.2% (active)
same,growth inhibition,[11]; at 100.0 µM,47%
same,growth inhibition,[12]; at 1.2 µM,1%
same,growth inhibition,[12]; at 3.7 µM,7%
same,growth inhibition,[12]; at 11.0 µM,20%
same,growth inhibition,[12]; at 33.0 µM,17%
same,growth inhibition,[12]; at 100.0 µM,17%
same,growth inhibition,[13]; at 1.2 µM,-2%
same,growth inhibition,[13]; at 3.7 µM,4%
same,growth inhibition,[13]; at 11.0 µM,8%
same,growth inhibition,[13]; at 33.0 µM,11%
same,growth inhibition,[13]; at 100.0 µM,30%
same,growth inhibition,[14]; at 1.2 µM,3%
same,growth inhibition,[14]; at 3.7 µM,13%
same,growth inhibition,[14]; at 11.0 µM,16%
same,growth inhibition,[14]; at 33.0 µM,19%
same,growth inhibition,[14]; at 100.0 µM,35%
same,growth inhibition,[15]; [17],18%
same,growth inhibition,[15]; [18],31%
same,growth inhibition,[15]; at 50.0 µM,99.4% (active)
same,growth inhibition,[16]; at 1.2 µM,7%
same,growth inhibition,[16]; at 3.7 µM,25%
same,growth inhibition,[16]; at 11.0 µM,30%
same,growth inhibition,[16]; at 33.0 µM,39%
same,growth inhibition,[16]; at 100.0 µM,81% (active)
